Molecules are shown by their SMILES. A number with no mark means an inactive call. Results filed as inconclusive are left out. The source made the active and inactive calls. Unless noted, the call rests on the fitted dose curve; in most records, active means well fitted curve in the direction sought with a large enough effect in the repeat runs; inconclusive means weak or mixed curves; inactive means no such curve, though single readings can be large; an effect the other way counts as inactive or inconclusive.

A short description of assay [1]: qHTS assay to identify small molecule agonists of the sonic hedgehog signaling (Shh) pathway - cell viability counter screen (AID 1259366). Further: nearly all actives have a fitted effect of over 50% in size. In short, it runs like this:
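In quantitative high-throughput format, 3T3 Gli1-Luc cells were exposed to compounds for 24hr and multiplexed for viability using CellTiter-Fluor, incubated 1hr at 37C before the fluorescence read.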
(In general: Quantitative high-throughput screening tests each substance at several concentrations.)

Assay [2] can be described thus: qHTS assay to identify small molecule antagonists of the sonic hedgehog signaling (Shh) pathway - cell viability counter screen (AID 1259367). Further: nearly all actives have a fitted effect of over 55% in size. In outline:
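After a 4 hr settling period, 3T3 Gli1-Luc cells were treated with DMSO-dissolved chemicals and conditioned medium, kept 24 hr at 37C in 5% CO2, and assayed for viability by CellTiter-Fluor fluorescence following 1 hr reagent incubation.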

Assay [3] in a line: qHTS assay to identify small molecule agonists of the sonic hedgehog signaling (Shh) pathway (AID 1259368; calls by dose curve;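 further: NIH/3T3-derived 3T3Gli1-Luc cells carrying a stable Gli1-driven firefly luciferase reporter; series mostly up to about 92 µM; nearly all actives have a fitted effect of over 15% in size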). In outline: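 Luminescent signal was taken as a measure of Gli1-controlled luciferase expression in stably transfected NIH/3T3-derived cells that had been treated for 24 hr with compounds delivered in DMSO.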
Assay [4] in a line: qHTS assay to identify small molecule antagonists of the sonic hedgehog signaling (Shh) pathway (AID 1259369; calls by dose curve; further: nearly all actives have a fitted effect of over 45% in size; further: potency means the concentration at half of the fitted maximal effect). In outline: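 Screening used 3T3Gli1-Luc cells at 2,000 per well, compounds delivered in DMSO, and conditioned medium as agonist stimulus; plates incubated 24hr at 37 C and 5% CO2 before a 30min luciferase step.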
The target of assay [5] is Estrogen receptor beta (Homo sapiens) (UniProt Q92731). As to the kind of experiment: qHTS assay to identify small molecule agonists of the estrogen receptor beta (ER-beta) signaling pathway (AID 1259377; active means well fitted activation curve with a large enough effect in the signal ratio in the repeat runs, not every such curve was filed as active; the % refers to the signal ratio; further: potency means the concentration at half of the fitted maximal effect). In short, it runs like this:
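Reporter cells (HEK293T, ER-beta-UAS-bla) receive compounds or DMSO after a 6 hr pre-incubation. They then incubate 16 hr at 37C/5% CO2, and fluorescence from LiveBLAzer B/G substrate is measured after 2 hours at room temperature.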

Assay [6] can be described thus: qHTS assay to identify small molecule agonists of the androgen receptor (AR) signaling pathway in the presence of an antagonist - cell viability counter screen (AID 1259379).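 Further: MDA-kb2 human breast cancer cells carrying an MMTV luciferase reporter; series mostly up to about 92 µM; nearly all actives have a fitted effect of over 25% in size.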 In outline: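 In MDA-kb2 cells (human breast carcinoma, MMTV-luciferase), compounds at 15 concentrations plus 3.0uM nilutamide; 16 hr, 37C, 0% CO2; CellTiter-Fluor fluorescence read for viability.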

Assay [7] is described as follows: qHTS assay to identify small molecule agonists of the estrogen receptor beta (ER-beta) signaling pathway - cell viability counter screen (AID 1259380). Further: nearly all actives have a fitted effect of over 30% in size. In short, it runs like this:
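Viability of ER-beta-UAS-bla HEK293T cells was determined by CellTiter-Glo luminescence following 16 hr treatment with test compounds at 37C.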

The nature of assay [8]: qHTS assay to identify small molecule antagonists of the estrogen receptor beta (ER-beta) signaling pathway - cell viability counter screen (AID 1259382).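 Further: HEK293T cells carrying ER-beta-UAS-bla reporter stimulated with estradiol; series mostly up to about 92 µM; nearly all actives have a fitted effect of over 55% in size.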 In short, it runs like this:
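Tox21 10K library tested in qHTS format on ER-beta-bla HEK293T cells stimulated with 1nM E2; 16 hr treatment at 37C. Same-well CellTiter-Glo luminescence served as the cell viability measure.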

Assay [9] is described as follows: qHTS assay to identify small molecule agonists or antagonists of the thyroid stimulating hormone receptor (TSHR) signaling pathway - wild type cell line counter screen (AID 1259384; calls by dose curve). In outline: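 Wild-type HEK293 cells were plated 18 h at 37 C/5% CO2, pin-dosed with compound plus Ro20-1724 medium, held 30 min at room temperature, then given cAMP-d2 and anti-cAMP-cryptate; fluorescence was read after 1 h. Fifteen concentrations, triplicate.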

For assay [10], the target named is Thyrotropin receptor (Homo sapiens) (UniProt P16473). Briefly: qHTS assay to identify small molecule antagonists of the thyroid stimulating hormone receptor (TSHR) signaling pathway (AID 1259385; calls by dose curve; further: nearly all actives have a fitted effect of over 20% in size). In outline:
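TSHR-HEK293 cells were plated and held 18 h at 37C/5% CO2, then given compound plus Ro20-1724 and stimulated with TSH at 1.5 ng/mL final. After 30 min at room temperature, cAMP was detected with cAMP-d2/anti-cAMP-cryptate (1 h) by fluorescence.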

Assay [11] is described as follows: qHTS assay to identify small molecule agonists of the estrogen receptor alpha (ER-alpha) signaling pathway in the presence of an antagonist - cell viability counter screen (AID 1259386).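 Further: series mostly up to about 92 µM; cells exposed to compounds for 22 h at 37 °C before the viability read; nearly all actives have a fitted effect of over 30% in size.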 In outline: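 Fluorescent CellTiter-Fluor viability signal from VM7Luc4E2 cells, with the reagent added during the final hour of a 22hr compound exposure at 37C in the presence of 10.0nM ICI-182,780.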

For assay [12], the target named is Progesterone receptor (Homo sapiens) (UniProt P06401). Briefly: qHTS assay to identify small molecule agonists of the progesterone receptor (PR) signaling pathway (AID 1346784; calls by dose curve; further: nearly all actives have a fitted effect of over 30% in size). In outline:
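Reporter assay, GripTite PR-UAS-bla HEK 293T cells: 16 hr exposure to DMSO-dissolved compounds at 37C, 5% CO2, in steroid-depleted (2% charcoal-stripped FBS) medium; beta-lactamase measured by FRET fluorescence.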

Assay [13] has the same target. Briefly: qHTS assay to identify small molecule antagonists of the progesterone receptor (PR) signaling pathway (AID 1346795; active means well fitted inhibition curve with a large enough effect in the signal ratio in the repeat runs, not every such curve was filed as active; the % refers to the signal ratio). In outline:
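Stimulus R5020 at 1 nM final; cells HEK293T PR-UAS-bla; medium with 2% charcoal-stripped FBS; compound exposure 16 hr at 37C, 5% CO2; detection by FRET beta-lactamase substrate, 2 hr, room temperature.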

Assay [14] in a line: qHTS assay to identify small molecule antagonists of the progesterone receptor (PR) signaling pathway - cell viability counter screen (AID 1346798). Further: series mostly up to about 92 µM; nearly all actives have a fitted effect of over 50% in size. In short, it runs like this:
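In the same plates used for the beta-lactamase readout, cell viability of compound- and R5020-treated PR-UAS-bla HEK293T cells (16 hr, 37C) was assessed by CellTiter-Glo luminescence.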

Assay [15] is described as follows: qHTS assay to identify small molecule agonists of the progesterone receptor (PR) signaling pathway - cell viability counter screen (AID 1346799; calls by dose curve; further: nearly all actives have a fitted effect of over 45% in size). In outline:
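Multiplexed viability read: CellTiter-Glo luminescence, 30 min RT, following LiveBLAzer FRET measurement on PR-UAS-bla HEK293T cells exposed to compounds 16 hr.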

A short description of assay [16]: qHTS assay to identify small molecule antagonists of the TGF-beta/Smad signaling pathway - cell viability counter screen (AID 1346824). Further: nearly all actives have a fitted effect of over 50% in size. In outline:
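SBE-bla HEK 293T cells were plated overnight at 37 C, then given compounds in DMSO plus TGF-beta1 (added as 0.25 ng/mL solution) for 5 hr. After the bla read, CellTiter-Glo was added to the same wells and luminescence read after 30 min at room temperature.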

Assay [17] can be described thus: qHTS assay to identify small molecule agonists of the TGF-beta/Smad signaling pathway - cell viability counter screen (AID 1346829). Further: top concentration of the series differs between compounds; nearly all actives have a fitted effect of over 45% in size. In short, it runs like this:
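Same-well cytotoxicity: CellTiter-Glo added after the 2 hr room-temperature beta-lactamase substrate step, luminescence measured 30 min later; cells had 5 hr of compound at 37 C.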

Assay [18] addresses Estrogen receptor (Homo sapiens) (UniProt P03372). Briefly: qHTS assay to identify small molecule agonists of the estrogen receptor alpha (ER-alpha) signaling pathway in the presence of an antagonist (AID 1259383; calls by dose curve; further: nearly all actives have a fitted effect of over 15% in size; further: potency means the concentration at half of the fitted maximal effect; on activation: top concentration of the series differs between compounds). In short, it runs like this: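 In VM7Luc4E2 cells, 4,000 per well, compounds at 15 concentrations were co-incubated 22hr at 37C with 10.0nM final ICI-182,780. Luminescence from the stably transfected 4×ERE-luciferase reporter was recorded 30min after ONE-Glo addition.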

Sequence of Estrogen receptor (Homo sapiens) (P03372 whole entry, looked up): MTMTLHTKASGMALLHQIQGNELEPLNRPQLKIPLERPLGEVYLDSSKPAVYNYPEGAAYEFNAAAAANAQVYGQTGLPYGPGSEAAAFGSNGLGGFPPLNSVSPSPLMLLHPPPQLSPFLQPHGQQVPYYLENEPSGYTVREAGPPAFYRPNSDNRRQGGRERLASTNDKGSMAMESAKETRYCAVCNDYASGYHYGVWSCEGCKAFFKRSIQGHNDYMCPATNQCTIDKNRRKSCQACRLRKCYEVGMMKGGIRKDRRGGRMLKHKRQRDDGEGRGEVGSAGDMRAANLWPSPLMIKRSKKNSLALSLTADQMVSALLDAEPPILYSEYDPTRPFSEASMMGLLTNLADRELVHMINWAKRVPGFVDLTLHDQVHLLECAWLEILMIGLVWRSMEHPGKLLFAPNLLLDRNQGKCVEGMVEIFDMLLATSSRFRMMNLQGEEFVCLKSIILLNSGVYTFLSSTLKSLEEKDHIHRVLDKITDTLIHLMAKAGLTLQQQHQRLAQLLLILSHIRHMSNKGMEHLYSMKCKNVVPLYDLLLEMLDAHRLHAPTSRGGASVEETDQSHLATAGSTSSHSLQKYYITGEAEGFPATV
Sequence of Progesterone receptor (Homo sapiens) (P06401 whole entry, looked up): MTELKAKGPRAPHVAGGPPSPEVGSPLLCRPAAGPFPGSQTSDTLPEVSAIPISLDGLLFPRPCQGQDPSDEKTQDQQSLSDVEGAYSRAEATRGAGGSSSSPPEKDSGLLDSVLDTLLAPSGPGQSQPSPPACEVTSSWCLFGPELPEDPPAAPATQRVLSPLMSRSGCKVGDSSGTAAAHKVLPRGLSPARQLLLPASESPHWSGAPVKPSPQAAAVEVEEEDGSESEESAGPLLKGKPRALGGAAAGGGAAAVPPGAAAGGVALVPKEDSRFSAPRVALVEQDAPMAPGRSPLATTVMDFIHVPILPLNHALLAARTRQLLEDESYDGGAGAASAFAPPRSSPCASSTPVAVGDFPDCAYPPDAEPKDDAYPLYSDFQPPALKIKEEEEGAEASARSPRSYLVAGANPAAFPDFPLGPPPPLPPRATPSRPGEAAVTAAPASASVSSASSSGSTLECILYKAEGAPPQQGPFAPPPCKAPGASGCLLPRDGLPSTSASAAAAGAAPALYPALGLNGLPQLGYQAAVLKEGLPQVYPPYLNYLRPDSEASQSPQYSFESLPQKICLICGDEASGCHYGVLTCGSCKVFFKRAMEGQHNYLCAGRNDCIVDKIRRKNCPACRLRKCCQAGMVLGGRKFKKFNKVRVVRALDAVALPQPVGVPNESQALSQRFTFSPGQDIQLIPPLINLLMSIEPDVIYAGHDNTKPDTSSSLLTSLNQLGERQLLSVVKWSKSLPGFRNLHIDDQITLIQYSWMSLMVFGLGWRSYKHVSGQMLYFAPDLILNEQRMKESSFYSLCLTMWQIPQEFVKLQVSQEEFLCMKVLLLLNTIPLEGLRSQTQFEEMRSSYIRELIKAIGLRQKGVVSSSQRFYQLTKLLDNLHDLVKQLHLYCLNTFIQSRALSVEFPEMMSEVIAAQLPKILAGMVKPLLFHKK
Sequence of Thyrotropin receptor (Homo sapiens) (P16473 whole entry, looked up): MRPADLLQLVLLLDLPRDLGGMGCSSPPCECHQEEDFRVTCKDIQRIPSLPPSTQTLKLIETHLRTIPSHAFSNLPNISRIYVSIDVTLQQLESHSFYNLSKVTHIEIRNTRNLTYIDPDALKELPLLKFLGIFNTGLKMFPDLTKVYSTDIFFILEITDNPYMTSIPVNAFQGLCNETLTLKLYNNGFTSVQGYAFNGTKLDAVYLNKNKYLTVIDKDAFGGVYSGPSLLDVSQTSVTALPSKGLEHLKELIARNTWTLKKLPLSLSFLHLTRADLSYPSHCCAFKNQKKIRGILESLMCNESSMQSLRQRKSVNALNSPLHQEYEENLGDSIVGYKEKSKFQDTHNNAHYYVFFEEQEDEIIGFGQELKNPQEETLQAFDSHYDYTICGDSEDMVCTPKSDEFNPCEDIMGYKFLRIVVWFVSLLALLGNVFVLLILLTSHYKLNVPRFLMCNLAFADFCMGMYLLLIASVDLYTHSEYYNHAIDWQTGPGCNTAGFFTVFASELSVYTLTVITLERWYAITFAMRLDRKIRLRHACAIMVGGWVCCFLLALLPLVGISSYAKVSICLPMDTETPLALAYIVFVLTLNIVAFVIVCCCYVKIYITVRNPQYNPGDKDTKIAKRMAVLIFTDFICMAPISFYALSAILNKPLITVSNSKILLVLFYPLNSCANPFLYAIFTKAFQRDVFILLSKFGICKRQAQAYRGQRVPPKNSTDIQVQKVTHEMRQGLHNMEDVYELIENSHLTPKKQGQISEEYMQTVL
Sequence of Estrogen receptor beta (Homo sapiens) (Q92731 whole entry, looked up): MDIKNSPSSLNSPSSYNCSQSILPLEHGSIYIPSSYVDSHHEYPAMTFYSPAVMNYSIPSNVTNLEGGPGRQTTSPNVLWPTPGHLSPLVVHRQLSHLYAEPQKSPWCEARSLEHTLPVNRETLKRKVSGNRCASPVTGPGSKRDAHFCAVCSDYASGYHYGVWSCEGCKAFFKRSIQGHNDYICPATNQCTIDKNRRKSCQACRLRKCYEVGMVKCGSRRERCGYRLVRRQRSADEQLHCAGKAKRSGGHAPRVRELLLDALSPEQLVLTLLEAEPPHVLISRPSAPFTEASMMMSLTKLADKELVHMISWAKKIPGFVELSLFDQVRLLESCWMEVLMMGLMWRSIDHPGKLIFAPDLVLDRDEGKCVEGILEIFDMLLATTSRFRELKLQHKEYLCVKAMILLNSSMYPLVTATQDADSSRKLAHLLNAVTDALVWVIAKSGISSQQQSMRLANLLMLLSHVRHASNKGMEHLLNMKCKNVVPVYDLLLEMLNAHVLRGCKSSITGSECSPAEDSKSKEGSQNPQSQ

`CCCCCCCCOCCC#N`: the call in assay [1], in assay [2], in assay [3], in assay [6], in assay [8] and in assay [9] was inactive. Besides, the outcome in [10], in [11], in assay [14], in assay [16] and in [17] was inactive. Further, the Potency result in assay [4], in assay [5], in assay [7], in assay [12], in assay [13] and in assay [15] was “inactive” throughout.
Consider `CC(=O)O[C@@H]1CC2C3CCc4cc(OC(=O)c5ccccc5)ccc4C3CCC2(C)[C@H]1OC(C)=O` (stereo not given in full), for which the outcome in [1], in [2], in assay [3], in assay [6], in [8] and in assay [9] was inactive. For the same compound, the call in assay [10], in assay [11] and in assay [16] was inactive. Moreover, the Potency result in assay [4], in [12] and in [15] was “inactive” in each case. Further, the Potency in [5] was 13.3 nM (active); in assay [18], 47.3 nM (active).
On to `Nc1cc(S(=O)(=O)O)ccc1O`, for which the compound was classed as inactive in [1], in assay [2], in [3], in assay [6], in assay [8] and in assay [9]. Besides, the compound was classed as inactive in [10], in assay [11], in assay [14], in assay [16] and in assay [17]. The Potency result in assay [4], in [7], in [18], in assay [12], in [13] and in assay [15] was “inactive” in each case.
As for `C[Si](C)(C)O[Si](O)(O)O`, the compound was called inactive in assay [1], in assay [2], in assay [3], in assay [6], in assay [8] and in [11]. The compound was called inactive in [16] and in assay [17]. For the same compound, the Potency entry in assay [4], in assay [7], in assay [18], in [12] and in assay [15] was “inactive” each time.
In the case of `Cc1ccc(Br)cc1`, the call in assay [1], in assay [2], in [3], in assay [6], in assay [8] and in assay [9] was inactive. Moreover, the call in [10], in assay [11], in assay [14], in assay [16] and in [17] was inactive. Also, the Potency result in [4], in assay [7], in [18], in assay [13] and in assay [15] was “inactive” in each case.
Consider `CC(=O)/C=C/C=C1/C2CCC(C2)C1(C)C` (stereo not given), for which the compound was called inactive in [1], in [2], in assay [3], in assay [6], in [8] and in assay [9]. Besides, the compound was classed as inactive in assay [10], in assay [11], in assay [14] and in assay [17]. The Potency entry in [4], in [7], in [18] and in assay [12] was “inactive” in each case.
Turning to `CC(C)OC(=O)C(C(=O)OC(C)C)=C1SC=CS1`, the call in [1], in assay [2], in assay [3], in assay [6], in assay [8] and in assay [10] was inactive. Moreover, the outcome in assay [11], in assay [16] and in assay [17] was inactive. Besides, the Potency in [4] is 4730 nM (active). In addition, the Potency entry in assay [12] is “inactive”.
`O=C(O)Cc1ccccc1Oc1ccc(Cl)cc1Cl`: the outcome in assay [1], in assay [2], in assay [3], in [6], in assay [8] and in assay [9] was inactive. Also, the compound was classed as inactive in [10], in [11] and in assay [16]. Further, the Potency entry in assay [4], in [18], in [12] and in assay [13] was “inactive” in each case.

The values are drawn from PubChem BioAssay (Tox21).
